Screening data from PubChem BioAssay.
TRHR ag: agonists of human TRH receptor | P34981 | TRHR cells, calcium flux fluo-8, FDSS agonist mode | activation, % at 2 µM | hit rate 0.18% among 360,000; in the data active = activation above about 30%; note: 0% is about no effect
Target sequence (P34981 whole entry, looked up): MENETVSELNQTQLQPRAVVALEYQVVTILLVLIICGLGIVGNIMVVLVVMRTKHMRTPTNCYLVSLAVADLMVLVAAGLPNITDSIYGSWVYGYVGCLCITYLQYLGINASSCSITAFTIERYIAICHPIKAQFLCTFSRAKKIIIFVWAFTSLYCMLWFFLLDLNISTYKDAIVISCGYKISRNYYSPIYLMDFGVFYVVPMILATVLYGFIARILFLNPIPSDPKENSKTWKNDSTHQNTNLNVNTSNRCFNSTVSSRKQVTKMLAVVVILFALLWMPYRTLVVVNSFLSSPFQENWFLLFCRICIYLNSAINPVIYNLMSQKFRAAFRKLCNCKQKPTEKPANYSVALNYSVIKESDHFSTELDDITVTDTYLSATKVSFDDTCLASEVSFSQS
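Fluo-8-loaded TRHR cells; 10 s baseline, compound added, kinetic Ca2+ fluorescence read 1/s, agonist mode.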
TRHR enhancer: allosterically enhances the human TRH receptor | hit rate 0.66% among 360,000 | TRHR cells, fluo-8 calcium fluorescence, EC20 TRH enhancement | P34981 | enhancement, % at 2 µM | AID 493056; in the data active = enhancement above about 30%; note: 0% is about no effect
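TRHR-expressing cells loaded with fluo-8 calcium dye were read kinetically (ex 480/em 530) during compound addition, then stimulated with an EC20 of TRH (10 nM final). Enhancement of the Gq-mediated intracellular calcium response was scored.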
TRPML1 blocker: human mucolipin-1 channel inhibition. hit rate 0.02% among 390,000. TRPML1-inducible cells, Ca2+ dye fluorescence, FDSS; stronger effect = lower value; inhibition of EC80 agonist-evoked calcium signal. activity change, negative = inhibition, % (no concentration beside the values). AID 624415. Q9GZU1; in the data active = activity change below about -50%;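 note: stimulus is agonist 54-4 at its EC80 concentration; % is set by controls: 0 for no effect and ±100 for the full control effect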
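TRPML1-DL cells, Tet-induced overnight (~16 h, 37 °C) at 1,500 cells/well, were loaded with Ca8 no-wash dye plus quencher for 45-90 min at room temperature. Compounds were pinned during FDSS kinetic reading; agonist 54-4 at EC80 (4 uM final) then added.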
KCNH2 3.1 block: inhibitors of human KCNH2 3.1 potassium channel isoform | hit rate 0.95% among 340,000 | activity change, % (tested at about 1.8 µM) | U2OS KCNH2 3.1, thallium flux FluxOr; stronger effect = lower value;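 active = maximum activity change below -70%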;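 note: thallium influx rate constant from kinetic fluorescence after stimulation buffer; % is set by controls: 0 for no effect and ±100 for the full control effect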
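Normalized rate constant (relative to positive and negative DMSO controls) derived from a 2 min kinetic fluorescence read after stimulation; U2OS cells expressing the 3.1 isoform via virus at 1.77 x 10^8 /mL.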
hERG WT inh: blocks the wildtype human KCNH2 potassium channel | U2OS, BacMam KCNH2, thallium flux FluxOr; stronger effect = lower value | activity change, % at 1.84 µM | hit rate 0.37% among 340,000 | AID 720551;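 active = maximum activity change below -70%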; note: % is set by controls: 0 for no effect and ±100 for the full control effect
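U2OS cells were transduced with wild-type KCNH2 virus (2.03 x 10^8 / mL) for 4 h at room temperature, then cultured overnight at 37 C. Thallium flux was read with FluxOr dye. Rate constants were normalized to DMSO controls.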
TRPML1 ag: activates the human TRPML1 channel; activation, % (test concentration not listed); TRPML1-expressing cells, Ca2+ dye fluorescence, FDSS; Q9GZU1; hit rate 0.12% among 410,000; in the data active = activation above about 50%; note: 0% is about no effect
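Tet-induced TRPML1-DL cells, 1,500 per well, cultured overnight, were loaded with a no-wash Ca2+ dye for 45–90 min. Calcium fluorescence was recorded on the FDSS for 110 s after compound addition, before the EC80 agonist (4 uM 54-4) was added.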
Active calls of the source: *; . = not tested or not shown. Sampled rows, rich in hits. Any-hit rate of the full collection: about 1.7%.

SMILES	TRHR ag	TRHR enhancer	TRPML1 blocker	KCNH2 3.1 block	hERG WT inh	TRPML1 ag
COC(=O)C(CC(C)C)Oc1ccc2c(C)cc(=O)oc2c1 (centres undefined)	-1	36*	10	16	3	0
O=C(CSc1ccc(-c2ccccn2)nn1)NCc1ccccc1	0	-13	-1	2	-115*	0
CN1CCN(C2CCCCC2NS(=O)(=O)c2ccc(Cl)cc2)CC1 (centres undefined)	0	7	13	-10	24	0
O=C(CC1C(=O)NCCN1Cc1cccc(F)c1F)NCCCC1CCCC1 (centres undefined)	0	19	1	-17	-3	0
CC1CCN(C(=O)c2ccccc2NC(=O)Nc2ccccc2)CC1	0	-3	-5	4	-4	0
CC(C)(C)n1ncc2c(=O)n(Cc3c(Cl)cccc3Cl)cnc21	.	.	-3	.	.	2
COc1cccc(NC(=O)c2ccnc(N3CCC(C(=O)NCc4ccccc4OC)CC3)c2)c1	0	0	-2	-109*	-1	-1
CN(CC(=O)NCc1ccc(F)cc1)Cc1ccc(Br)cc1	-2	-6	-2	22	8	0
CCCCn1nnnc1SCC(=O)c1ccc(C)c(C)c1	-1	5	1	-1	3	0
O=C(NCCS(=O)(=O)c1ccc(Br)cc1)c1c(F)cccc1F	0	-3	2	1	-10	0
CCc1c(C(=O)NCc2ccccc2Cl)[nH]c(C)c1C(C)=O	0	-1	-9	-10	-2	0
O=C(CN1CCN(C(=O)C2CCN(C(=O)/C=C/c3ccccc3)CC2)CC1)Nc1ccc(F)cc1	.	.	15	-99*	-39	1
OCc1ccccc1OCCCN1CCC(Cc2ccccc2)CC1	0	1	2	-90*	-3	1
CCN(CC)CCC(c1ccc(N(C)C)cc1)c1c(OC)cc(OC)c2c(-c3ccccc3)cc(=O)oc12 (centres undefined)	1	3	10	-112*	2	0
O=C(COC(=O)c1cc(=O)[nH]c2ccccc12)NCc1ccc(Cl)cc1	2	-2	-8	2	1	-1
O=C1CCN(Cc2ccccc2)CCN1[C@H](CO)c1ccccc1	0	-5	-21	11	5	0
COc1ccccc1NC(=O)NNC(=O)CCN1CCOCC1	0	-3	-16	1	-8	0
COc1ccccc1C1NC(=O)NC(C)=C1C(=O)OCc1ccccc1 (centres undefined)	0	-1	-12	22	-4	0
Cc1csc(NC(=O)Cn2nc(C)c([N+](=O)[O-])c2C)n1	0	-1	55	8	-5	1
CCOC(=O)c1ccc2c(c1)N(C)C(=O)c1ccccc1S2	-1	-1	.	3	-3	.
CCSc1nnc2nc(C)cc(C)n12	0	19	-10	-14	-1	0
Cc1c(Cl)cccc1NC(=O)Cn1c(=O)nc(-c2ccccc2)c2ccccc21	-1	-9	-21	.	.	1
C[C@H]1C=C(C(=O)NCc2nc3ccccc3[nH]2)O[C@@H](OCc2ccc(CO)cc2)C1	0	2	-1	-17	-4	-1
CC(C)C(=O)NCCn1ccc2ccccc21	1	-2	9	36	4	1
COc1ccccc1C1CCN(Cc2cccc(C(=O)N3CCC(O)CC3)c2)CC1	1	-1	6	11	11	0
SMILES	TRHR ag	TRHR enhancer	TRPML1 blocker	KCNH2 3.1 block	hERG WT inh	TRPML1 ag
O=C(Nc1cnn(Cc2ccc(Cl)cc2Cl)c1)c1noc2c1CCc1ccccc1-2	35*	5	-14	.	.	0
Cc1ccccc1CNS(=O)(=O)c1c(C(=O)N2CCCC2)c(C)n(C)c1C	0	35*	-10	-2	-6	0
CN(C)c1ccc(/C=C2\C(=N)N3N=C(CC(=O)N4CCCCC4)SC3=NC2=O)cc1	31*	1	9	4	5	26
COC(=O)c1c(NC(=O)C2COc3ccccc3O2)sc2c1CCN(Cc1ccccc1)C2 (centres undefined)	4	2	6	-92*	3	0
Cc1cc2c(cc1C)NC(CC(=O)Nc1cccc(Cl)c1)C(=O)N2 (centres undefined)	2	43*	1	.	.	2
CCOC(=O)c1c(C)[nH]c(C)c1S(=O)(=O)NCC1CCN(Cc2cccc(Cl)c2)CC1	0	-3	-6	-121*	-4	1
O=C(CN1CCN(S(=O)(=O)c2ccc(Br)cc2)CC1)N/N=C/c1ccc(Br)s1	0	-1	0	-76*	-27	4
COc1ccc(Nc2nc3ccccc3nc2NS(=O)(=O)c2ccc(C)cc2)c(OC)c1	-1	4	-20	.	.	3
Cc1ccc(C(=O)n2nc(C)c(S(=O)(=O)N3CCCCCC3)c2C)cc1C	0	35*	0	.	.	1
Cc1ccc(C2=NN(CC(=O)NCCC(C)C)C(=O)CC2)cc1	-1	3	7	-5	6	1
CCOC(=O)C1=C[C@@H](c2ccccc2)N(S(=O)(=O)c2ccc(C)cc2)[C@H]1c1ccc(F)cc1	.	.	-14	.	.	3
NC(=O)c1ccc(S(=O)(=O)N2CCSCC2)cc1	0	-3	-9	-16	1	0
CN(Cc1cccs1)C(=O)COc1cccc(-n2cnnn2)c1	0	14	-7	-15	-78*	2
Cc1cc2[nH]c3c(=O)n(Cc4ccccc4F)ncc3c2s1	0	-6	.	.	.	.
COCC1CCCN(Cc2cn(-c3ccccc3F)nc2-c2cc(C)sc2C)C1 (centres undefined)	1	32*	-2	-42	11	0
Cc1cc(S(=O)(=O)Cc2noc(-c3c(C)noc3C)n2)c(C)cc1Cl	0	0	-14	-4	10	120*
O=C(/C=C/[C@H]1O[C@@H](n2cnc3c(NC(=O)c4ccccc4)ncnc32)[C@H](O)[C@@H]1O)NCC1CCCCC1	.	.	12	.	.	0
CCOC(=O)N1CCC(N2CCCC(C(=O)c3cccc(OC(C)C)c3)C2)CC1 (centres undefined)	-1	4	-14	-80*	0	0
COc1ccc(-n2ccnc2CN2CCCC(CO)(Cc3cccc(OC)c3)C2)cc1 (centres undefined)	0	-3	-14	15	11	2
